# An excerpt weighted towards active compounds, which were near 3.8% of everything screened.
# PrP 5UTR inh: inhibition of PrP 5' UTR reporter expression. inhibition, % (test concentration not listed). 340,000 tested, 0.35% active. cell-based PrP 5' UTR mRNA reporter, plate reader. AID 488862; in the data active = inhibition above about 52%; note: 0 = median of the neutral control wells
# PrPC surface inh: cell surface PrPC inhibition, primary TR-FRET screen; P04156; TR-FRET read-out; inhibition, % at 13.8 µM; 370,000 tested, 0.43% active; AID 720596; in the data active = inhibition above about 24%; note: 0% = median of the test wells and 100% = reference compound wells
# Mtb hypoxia rep: inhibitors of hypoxia-regulated fluorescent reporter in Mycobacterium tuberculosis; M. tuberculosis hypoxia-regulated fluorescent reporter, fluorescence; fluorescence inhibition, % (concentration not given with the values); 300,000 tested, 0.1% active; in the data active = fluorescence inhibition mostly above about 23%, no sharp cut-off; inactive = mostly below about 17%
# FBA Mtb inh: inhibitors of M. tuberculosis fructose-bisphosphate aldolase | P9WQA3 | purified M. tuberculosis FBA, fluorescence read-out | inhibition, % at 1 µM | 360,000 tested, 2.3% active | AID 588726;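 note: 0% = vehicle and 100% = reference inhibitor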
# Target sequence (P9WQA3 whole entry, looked up): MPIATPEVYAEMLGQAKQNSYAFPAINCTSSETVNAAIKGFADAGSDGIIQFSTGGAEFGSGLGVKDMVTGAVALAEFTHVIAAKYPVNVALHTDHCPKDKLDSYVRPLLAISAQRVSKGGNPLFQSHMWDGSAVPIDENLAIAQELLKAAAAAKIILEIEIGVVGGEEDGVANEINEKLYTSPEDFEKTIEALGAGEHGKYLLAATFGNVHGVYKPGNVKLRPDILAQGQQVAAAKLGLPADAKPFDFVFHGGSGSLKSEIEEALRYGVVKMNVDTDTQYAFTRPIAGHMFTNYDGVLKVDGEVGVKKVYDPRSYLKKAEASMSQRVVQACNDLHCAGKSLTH
# Yp Topo-I inh: inhibitors of Yersinia pestis topoisomerase I | AID 504884 | Y. pestis Topo-I cleavage product accumulation, plate reader | 360,000 tested, 0.064% active | activity, % at 10 µM; in the data active = activity above about 50%, passing the limit was not always enough
# GDH-TPI counter-1: GDH-TPI coupled enzyme inhibition counter-screen | 360,000 tested, 1.2% active | AID 588335 | GDH-TPI coupled enzyme counterscreen, NADH absorbance | inhibition, % at 4.8 µM; in the data active = inhibition above about 30%;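 note: 0% = DMSO wells and 100% = wells lacking the enzyme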
# Mtb FBA inh conf: confirmation of M. tuberculosis fructose-bisphosphate aldolase inhibitors. shares compounds with FBA Mtb inh. purified M. tuberculosis FBA, fluorescence read-out. inhibition, % at 1 µM. 5,600 tested, 78% active;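 note: 0% = vehicle wells and 100% = reference inhibitor wells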
# GDH-TPI counter-2: GDH-TPI inhibition counter-screen for FBA inhibitors; shares compounds with FBA Mtb inh; GDH-TPI coupled enzyme counterscreen, fluorescence; inhibition, % at 1 µM; 5,600 tested, 81% active; AID 652141; in the data active = inhibition above about 10%
# GDH-TPI dose: inhibits GDH-TPI coupling enzymes in dose response. GDH-TPI coupled enzyme assay, fluorescence, artifact counterscreen. AID 652145. IC50, µM. 170 tested, 79% active. shares compounds with FBA Mtb inh; call rule not given here
# * marks the source's active call; other numbers are inactive results; / = no result shown; + = active, no number. Cut-off read from the data, not from the text of the source, unless noted: active = inhibition above about 27%; inactive = the rest.
SMILES,PrP 5UTR inh,PrPC surface inh,Mtb hypoxia rep,FBA Mtb inh,Yp Topo-I inh,GDH-TPI counter-1,Mtb FBA inh conf,GDH-TPI counter-2,others
CCOC(=O)c1ccc2[nH]c(C)cc(=O)c2c1,-2.2,4.2,-2.8,36.3*,12.7,13.5,+,196.2*,
COCCNc1cc(C)nc2c(-c3ccccc3OC)c(C)nn12,-28.9,-6.0,1.1,5.6,2.0,13.7,/,/,
CCOCCCN(Cc1ccco1)C(=O)c1cc2c(=O)[nH]c3ccc(C)cc3c2s1,-43.0,-6.4,4.4,32.1*,29.6,20.6,8.1,-3.8,
CN1CCN(CCCNC(=O)c2ccc(/C=C3\Oc4ccccc4N(Cc4ccccc4F)C3=O)cc2)CC1,-10.4,-12.0,-2.3,54.9*,-34.1,17.4,-0.6,-3.7,
O=C(/C=C/c1ccccc1)Nc1ccc2c(c1)C(=O)NC2=O,2.0,-6.2,/,11.8,-4.4,26.1,/,/,
Cc1cc(C)n2ncc(C(=O)NCc3ccc(Cl)cc3)c2n1,5.5,12.3,/,33.7*,23.7,5.3,118.2*,88.6*,
COc1ccc(C(=O)NN=Cc2ccc(OC)c(COc3ccccc3)c2)cc1,/,/,-0.1,/,/,/,/,/,
Cc1ccc(N2CC(=O)N(NC(=O)c3sc4nc(C)cc(C)c4c3N)CC2=O)cc1,-11.1,-8.3,12.9,48.0*,-4.5,5.6,59.2*,46.7*,
COc1ccccc1NN=C1COC(C)(C)CC1=O,/,/,0.2,/,/,/,/,/,
C#CCOCCOCCOCCNc1nc(N2CCN(C(=O)C(CO)n3cc(C(N)C(C)C)nn3)CC2)nc(N2CCN(C(=O)C(CCCCN)n3cc(C(N)C(C)CC)nn3)CC2)n1 (stereo unspecified),/,/,0.8,/,/,/,/,/,
O=C(c1ccoc1)N1CCN(c2cc(-c3ccccc3)nc3cc(-c4ccccc4)nn23)CC1,/,-2.6,/,39.4*,-7.1,5.2,63.6*,59.5*,
COc1cccc(-c2cc(N3CCN(C(=O)c4ccoc4)CC3)n3nc(-c4cccc(Cl)c4)cc3n2)c1,/,-0.8,/,1.7,9.6,9.3,/,/,
CC(CCc1oc2c(Br)cc(Br)cc2c1-c1ccc(C)o1)=NO,/,/,-11.2,/,/,/,/,/,
O=C1CCC(=O)c2ccc3c4c(ccc1c24)CC3,-12.2,-10.3,-9.1,41.6*,-3.6,32.3*,11.6,9.4,GDH-TPI dose=3.62*
O=c1oc(C2(O)CCCCC2)cc2ccc(/C=C/c3ccc(F)cc3)cc12,-18.3,-0.5,/,31.6*,13.2,8.3,34.4*,24.0*,
CCC1(OC(=O)CN(C)C)C(=O)OCc2c1cc1n(c2=O)Cc2cc3c(N)cccc3nc2-1 (stereo unspecified),20.9,/,/,53.4*,-2.1,24.1,-1.7,-2.2,
Cc1cc(C)c(N)c(C(=O)O)c1,-23.5,6.5,5.3,47.6*,-13.0,-8.6,+,+,
CC(C)=CC(=O)Nc1cccc(S(=O)(=O)NC2=NCCCCC2)c1,-28.4,-6.2,23.0,-0.6,-0.2,-4.0,/,/,
COc1ccc(C2Nc3ccccc3C(=O)N2NS(C)(=O)=O)cc1 (stereo unspecified),-0.5,4.2,2.8,27.1*,-9.4,6.7,104.8*,107.7*,
CCOc1ccc(-n2nc3ccc(N)cc3n2)cc1,20.6,6.2,5.7,73.8*,-4.4,15.7,14.4,0.9,GDH-TPI dose=1.09*
Cc1ccc(-c2nc3c(=O)n(C)c4ccccc4c3o2)cc1,-31.5,0.5,6.5,34.7*,11.6,7.7,2.3,-1.9,
Cc1nc(NC(=O)c2ccco2)sc1C(=O)O,-1.2,-3.1,5.7,1.5,5.9,11.9,/,/,
Cc1cc(C)n2c(nc3ccccc32)c1C(=O)NN,/,2.9,12.7,17.7,3.3,21.4,/,/,
CC(=O)Nc1cccc(C(C)=NNC(=O)c2ccc3c(c2)OCO3)c1,/,/,1.8,/,/,/,/,/,
Cc1ccc(-c2cc(C)nc3ncnn23)cc1,-17.3,3.7,/,15.6,0.9,9.9,/,/,
Clc1ccc2oc(-c3ccccc3)nc2c1,-130.2,-0.3,8.7,2.3,1.3,5.2,/,/,
CN1CCCc2cc3c(C(F)(F)F)cc(=O)oc3nc21,-17.8,-4.6,-12.1,30.5*,-0.3,7.5,129.8*,110.7*,
COCCn1cc(C(=O)N2CCCC(C)C2)c2c3ccccc3n(C)c2c1=O (stereo unspecified),-20.5,-4.0,7.6,45.4*,18.1,15.5,-0.3,-4.8,
